From PubChem
AmpC inh no detg: blocks E. coli AmpC beta-lactamase in detergent-free assay; Potency, µM (top dose mostly 57.1 µM), for inactives: at the top dose activity change, negative = inhibition, most hits filed as inhibitors; AID 485341; P00811; AmpC nitrocefin hydrolysis, absorbance 480 nm, 0.0001% Triton; 330,000 compounds, 0.52% hits;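 also: plate controls were no compound for no effect and no enzyme for full effect; nearly all actives have a fitted effect of over 20% in size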
Target sequence (P00811 whole entry, looked up): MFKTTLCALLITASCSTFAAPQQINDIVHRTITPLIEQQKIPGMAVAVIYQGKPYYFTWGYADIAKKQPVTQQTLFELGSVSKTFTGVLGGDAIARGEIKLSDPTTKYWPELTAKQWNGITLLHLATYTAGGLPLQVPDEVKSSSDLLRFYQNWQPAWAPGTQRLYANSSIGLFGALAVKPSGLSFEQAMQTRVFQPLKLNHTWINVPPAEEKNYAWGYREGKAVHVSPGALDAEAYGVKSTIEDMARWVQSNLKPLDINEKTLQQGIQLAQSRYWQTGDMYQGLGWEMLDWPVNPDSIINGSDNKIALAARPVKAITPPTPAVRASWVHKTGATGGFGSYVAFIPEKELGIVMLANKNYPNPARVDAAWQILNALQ
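20 mM phosphate pH 7.0 + 0.01% (detergent screen) or 0.0001% Triton X-100; 5.3 nM AmpC reagent; cpd preinc 15 min RT; nitrocefin (800 uM stock) to start; A480 q20 s × 4 min; Activity was normalised to no-enzyme and no-compound control wells.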
Sm TGR inh: blocks Schistosoma mansoni thioredoxin glutathione reductase. Q962Y6. purified TGR, DTNB reduction, TNB absorbance 405 nm. Potency, µM (doses to about 114 µM), inactives show at the top dose activity change, negative = inhibition, most hits filed as inhibitors. 360,000 compounds, 3% hits. AID 485364; also: % is scaled to controls: 0 for no effect and ±100 for the full control effect; nearly all actives have a fitted effect of over 60% in size
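TGR 20 nM + NADPH 100 uM (dispensed conc.), cpd preinc 15 min RT; start with NADPH (500 uM addition) then DTNB (15 mM addition). Kinetic TNB absorbance, 405 nm filter. Four-parameter Hill fit across titration.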
Pf growth 48h: inhibits P. falciparum growth in the first generation, 48 h | Potency, µM (doses to about 28.7 µM), for the others: at the top dose activity change, negative = inhibition, usual class: inhibitors | P. falciparum luciferase growth in erythrocytes, 48 h | AID 504832 | 310,000 compounds, 5.9% hits; also: % is scaled to controls: 0 for no effect and ±100 for the full control effect
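Luciferase-expressing P. falciparum in infected erythrocytes (2% hematocrit, 0.1% parasitemia final) in RPMI 1640/0.5% Albumax were exposed to compound for 48 hours at 37 C, 5% CO2; growth read as luminescence.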
SARS PLpro yeast: inhibitors of SARS-CoV papain-like protease in yeast; 330,000 compounds, 0.19% hits; S. cerevisiae expressing SARS-CoV PLpro, growth rescue; AID 485353; Potency, µM (series often up to 32.9 µM), inactives show at the top dose activity, positive = growth rescue, usual class: activators; calls by dose curve; also: 0% is about no effect; nearly all actives have a fitted effect of over 55% in size
Pf growth 96h: P. falciparum growth inhibition at 96 hour, primary screen for plastid delayed-death inhibitors. P. falciparum luciferase reporter growth, 96 h. AID 504834. 320,000 compounds, 6.9% hits. Potency, µM (titrated, usually from 28.7 µM), without a hit: top-dose activity change, negative = inhibition, usual class: inhibitors; also: % is scaled to controls: 0 for no effect and ±100 for the full control effect
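Two parasite generations (96 h, 37 C, 5% CO2) of compound exposure in infected erythrocytes (0.05% parasitemia, 2% hematocrit). Luciferase-reporter P. falciparum; decreased luminescence indicates inhibited growth, aimed at apicoplast-acting delayed death.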
AmpC inh detg: inhibitors of E. coli AmpC beta-lactamase with detergent | P00811 | AmpC hydrolysis of nitrocefin, absorbance 480 nm, 0.01% Triton | Potency, µM (doses to about 114 µM), without a hit: at the highest dose activity change, negative = inhibition, actives largely listed as inhibitors | 370,000 compounds, 0.041% hits | AID 485294;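 also: 0% = no-compound wells and -100% = no-enzyme wells; nearly all actives have a fitted effect of over 25% in size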
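20 mM phosphate pH 7.0 + 0.01% (detergent screen) or 0.0001% Triton X-100; 5.3 nM AmpC reagent; cpd preinc 15 min RT; nitrocefin (800 uM stock) to start; A480 q20 s × 4 min; Activity was normalised to no-enzyme and no-compound control wells.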
* = called active by the depositor; ? = inconclusive; / = not tested or not shown; [ ] = dose if it differs, or a comment. Only some compounds are listed: those with a hit (about 12% of all), similar ones and a draw of the others. Unless noted, calls follow the shape of the dose curve; as a rule, active = well fitted curve in the direction sought with a large enough effect; inconclusive = small, poorly fitted or top-dose-only effect, or another doubt; inactive = no such curve, though single readings can be large; an effect the other way counts as inactive or inconclusive. Potency is read from the fitted curve at half-maximal effect.

SMILES	AmpC inh no detg	Sm TGR inh	Pf growth 48h	SARS PLpro yeast	Pf growth 96h	AmpC inh detg
COCCNC(=O)c1ccc2c(c1)ncn2-c1cccc(C)c1	-13%	-1%	34%	-1%	?	-14%
O=C(O)COc1ccccc1/C=N/NC(=O)CSc1nnc(SCc2ccccc2)s1	-20%	17%	14%	2%	19%	4%
COc1cc(NC(=O)Cn2c(C)cc(C)c(C#N)c2=O)cc(OC)c1	/	2%	/	/	/	-8%
Cc1nc2nc(SCC(=O)NC3CCC(C)CC3)nn2c(C)c1Cc1ccccc1 (centres undefined)	/	-14%	/	/	/	4%
CCn1cc(C(=O)NCc2ccco2)c2cc(OC)c(OC)cc2c1=O	0%	?	16%	-1%	/	1%
Cc1ccc(N(CC(=O)NCc2ccccc2Cl)S(=O)(=O)c2cccs2)cc1	-30%	-2%	?	3%	/	1%
CCOc1ccc(S(=O)(=O)NCCc2c(C)[nH]c3c(Cl)cccc23)cc1C	/	12%	/	/	/	7%
CC1CC(C)CN(C(=O)C2CCN(S(=O)(=O)c3ccc4c(c3)CC(C)N4C(=O)C3CC3)CC2)C1 (centres undefined)	113%	-5%	?	-2%	43%	0%
CC1CCN(S(=O)(=O)c2ccc3[nH]c(=O)cc(C(=O)O)c3c2)CC1	-14%	-1%	0%	-2%	2.9µM*	0%
CC(=O)Oc1ccc2ccccc2c1C(NC(=O)Cc1ccccc1)c1ccc(Cl)cc1 (centres undefined)	-24%	-20%	4.7µM*	-20%	2.9µM*	-5%
CCN1C(=O)C(CC(=O)Nc2ccc(OC)cc2)N(Cc2cccnc2)C1=S (centres undefined)	11%	-28%	2%	0%	?	-16%
O=C(CCn1cccc1)NC1CCCc2ccccc21 (centres undefined)	-10%	?	6%	4%	6.6µM*	-10%
CC(C)(C)NC(=S)N/N=C/c1cc(Br)c(O)c(Br)c1	-43%	-23%	?	0%	7.4µM*	-2%
O=C(NC(=S)NC1CCCc2ccccc21)c1ccc(F)cc1 (centres undefined)	-49%	18µM*	-69%	-13%	?	-11%
Fc1ccc(Nc2ccc3ccccc3n2)c(F)c1	-30%	1%	256%	-8%	225%	3%
C/C(=N\NC(=O)c1ccccc1F)c1cccc(NC(=O)c2ccc(C)cc2)c1	-45%	?	69%	-5%	5.2µM*	?
COc1cc(NC(=O)C2CCN(C(=O)c3sc4nc[nH]c(=O)c4c3C)CC2)cc(OC)c1OC	/	1%	/	/	/	3%
CCN(CC)c1ccc(NC2=C(Cl)C(=O)c3ccccc3C2=O)cc1	-23%	2.2µM*	40%	-69%	2.9µM*	?
CCOC(=O)N1CCC(NC(=O)CS(=O)Cc2nc(-c3ccc(OC)c(OC)c3)oc2C)CC1 (centres undefined)	71%	?	?	-3%	?	?
O=C(NCCOCCn1c(=O)oc2ccccc21)Nc1ccc(F)cc1F	/	0%	/	/	/	27%
CC(C)c1ccc(C2N3CC4(C)CN2CC(c2ccccc2)(C3)C4=O)cc1 (centres undefined)	/	0%	/	/	/	-9%
CC1CCN(S(=O)(=O)c2ccc3c(c2)oc(=O)n3C)CC1	4%	-4%	-8%	2%	0.47µM*	2%
O=C(CN1C(=O)COc2ccccc21)c1ccc(Cl)cc1	-27%	-4%	-3%	-9%	10µM*	?
COC(=O)C1=C(C)N(C)C(C)=C(C(=O)OC)C1c1ccc(Cl)cc1	-11%	-8%	?	2%	10µM*	-1%
COC(=O)C1=C(C)N(c2ccc(OC)cc2)C(C)=C(C(=O)OC)C1c1ccccc1	-5%	1%	1.3µM*	-1%	?	6%
SMILES	AmpC inh no detg	Sm TGR inh	Pf growth 48h	SARS PLpro yeast	Pf growth 96h	AmpC inh detg
CC1=CC(=NOC(=O)c2cccc([N+](=O)[O-])c2)C=C(C)C1=O	-10%	2.8µM*	?	-15%	/	-6%
CCCNC(=O)Cn1c(=O)oc2cc(S(=O)(=O)N3CCCC3)ccc21	-31%	2%	18%	3%	14%	-2%
CCS(=O)(=O)N1CC(=O)N(c2ccc(Cl)cc2C)C(C)(C(=O)NC2CCCCCC2)C1 (centres undefined)	/	-3%	/	/	/	-1%
CN1CCN(P(=O)(c2ccccc2)c2nc3ccccc3s2)CC1 (centres undefined)	-9%	-26%	1%	0%	13µM*	-14%
OC(c1cccs1)(c1cccs1)C1C[N+]2(CF)CCC1CC2 (centres undefined)	?	5%	10µM*	1%	2.3µM*	5%
CC1CN(S(=O)(=O)c2cc(C(=O)N(CCc3ccccc3)Cc3ccccc3)ccc2Cl)CC(C)O1 (centres undefined)	81%	-3%	5.2µM*	1%	5.2µM*	?
Cc1ccc2c(CN3CCN(S(=O)(=O)c4ccc(Cl)cc4)CC3)cc(=O)oc2c1C	-4%	-3%	4.1µM*	-7%	?	-1%
O=C(NC1CCCCC1)n1c(=O)oc2ccc(Cl)cc21	-11%	-3%	20%	28%	14%	0%
C/C(=N/NC(=O)c1ccc(-c2ccccc2)cc1)c1cccc(O)c1	-30%	0%	5%	0%	5.9µM*	-8%
O=C1/C(=C\Nc2ccc(Cl)cc2)CCN1c1ncccn1	-49%	16µM*	203%	-5%	224%	-2%
CCOC(=O)N1CCC(NC(=O)CS(=O)Cc2nc(-c3ccc(C)cc3)oc2C)CC1 (centres undefined)	35%	45µM*	-23%	5%	?	4%
CCC(=O)NC(c1cccc([N+](=O)[O-])c1)c1c(O)ccc2ccccc12 (centres undefined)	2%	0%	?	0%	?	-5%
CCOC(=O)N1CCC(NC(=O)CS(=O)Cc2nc(-c3ccc(Cl)cc3)oc2C)CC1 (centres undefined)	130%	40µM*	-8%	1%	?	6%
CCOC(=O)n1c(=O)oc2cc(S(=O)(=O)N3CCOCC3)ccc21	-36%	1%	15%	-3%	/	?
CC(=O)N1CCN(C(=O)C(Cc2ccccc2)NC(=O)c2ccccc2)CC1 (centres undefined)	-10%	-4%	-23%	-1%	-27%	?
CC(Nc1nc(=S)nc(Nc2ccc(F)cc2)[nH]1)c1ccccc1 (centres undefined)	-33%	0%	12µM*	1%	10µM*	?
